Screens deposited in PubChem BioAssay by National Center for Advancing Translational Sciences (NCATS).
DT40 TDP1 no CPT: qHTS for Inhibitors of human tyrosyl-DNA phosphodiesterase 1 (TDP1): qHTS in cells in absence of CPT | DT40 Tdp1-/- hTDP1 cells, no CPT, ATP luminescence, 48 h | Potency, µM (doses to about 46.2 µM), without a hit: top-dose activity change, negative = growth inhibition, actives largely listed as inhibitors | 15% of 420,000 active | AID 686978, 2013; also: potency is read from the fitted curve at half-maximal effect; nearly all actives have a fitted effect of over 55% in size
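Seeded 400 DT40-hTDP1 cells/well (vehicle DMSO, no 20 nM CPT); pinned compounds; ≥48 hr at 37 °C; CellTiter-Glo luminescence as viability measure.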
IL1B secr inh: inhibitors of inflammasome signaling (IL-1 beta secretion); THP-1 LPS/ATP IL-1B secretion, AlphaLISA, 16 h; stronger effect = lower value; activity change, % at 57.5 µM; 4.7% of 360,000 active; in the data active = activity change below about -50%; inconclusive = mostly about -30% to -49%
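Secreted IL-1B measured by AlphaLISA bead assay after 16 h compound exposure of THP-1 cells; compounds (final up to 57.5 uM) added 1 h before LPS (250 ng/mL) and ATP (1.25 mM) stimulation; lower signal means less secretion.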
HT1080 IDH1KD tx: kills HT-1080 cells with IDH1 knockdown; HT-1080 IDH1 knockdown viability, ATP luminescence, 48 h; Potency, µM (titrated, usually from 46.1 µM), for the others: at the top dose activity, negative = toxicity, hits mostly cytotoxic; 2% of 360,000 active; AID 686971;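 also: potency is read from the fitted curve at half-maximal effect; 0% = DMSO wells and -100% = cell-free medium wells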
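CellTiter-Glo luminescence after 48 h compound exposure at 37 degrees C of IDH1-knockdown HT-1080 cells in 5% FBS RPMI. %Activity scaled between DMSO wells and cell-free media wells, with curves fitted and assigned curve classes.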
DT40 TDP1 CPT: DT40-hTDP1 cell growth loss with CPT | chicken DT40 Tdp1-/-;hTDP1 cells + 20 nM CPT, ATP luminescence, 48 h | AID 686979 | 12% of 420,000 active | Potency, µM (top dose mostly 46.2 µM), inactives show at the highest dose activity change, negative = growth inhibition, usual class: inhibitors; also: potency is read from the fitted curve at half-maximal effect; nearly all actives have a fitted effect of over 55% in size
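Chicken DT40 Tdp1-/- cells complemented with human TDP1, 400 cells/well, exposed to compounds plus 20 nM camptothecin for at least 48 h at 37 C; viability read as ATP content by CellTiter-Glo luminescence.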
12-LOX inh: blocks human arachidonate 12S-lipoxygenase; P18054; purified 12hLO, xylenol orange hydroperoxide absorbance; Potency, µM (highest dose often 108 µM), without a hit: top-dose activity change, negative = inhibition, usual class: inhibitors; 1.1% of 580,000 active; also: potency is read from the fitted curve at half-maximal effect
Target sequence (P18054 whole entry, looked up): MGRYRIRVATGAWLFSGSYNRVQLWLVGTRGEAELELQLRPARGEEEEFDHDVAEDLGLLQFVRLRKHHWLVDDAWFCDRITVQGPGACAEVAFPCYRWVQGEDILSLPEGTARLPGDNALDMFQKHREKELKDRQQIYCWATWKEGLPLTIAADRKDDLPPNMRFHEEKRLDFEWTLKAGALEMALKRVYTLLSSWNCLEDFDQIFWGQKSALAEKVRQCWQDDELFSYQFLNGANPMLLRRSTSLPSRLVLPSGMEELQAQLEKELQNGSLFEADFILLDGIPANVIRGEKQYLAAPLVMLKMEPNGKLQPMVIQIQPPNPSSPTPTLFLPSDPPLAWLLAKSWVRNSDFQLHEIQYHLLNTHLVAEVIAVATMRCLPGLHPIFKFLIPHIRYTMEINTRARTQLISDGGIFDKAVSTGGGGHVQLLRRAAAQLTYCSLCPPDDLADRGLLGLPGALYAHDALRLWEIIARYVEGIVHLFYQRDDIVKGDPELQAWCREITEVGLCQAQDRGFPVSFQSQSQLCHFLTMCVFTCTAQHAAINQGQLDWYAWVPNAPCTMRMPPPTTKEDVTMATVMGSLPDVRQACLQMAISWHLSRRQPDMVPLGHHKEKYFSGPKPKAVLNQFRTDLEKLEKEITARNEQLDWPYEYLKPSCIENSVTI
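Purified human 12hLO (150 nM final) in 25 mM Hepes, 0.01% Triton X-100, pH 7.0 was preincubated 15 min at room temperature with compound. Then 40 uM arachidonic acid was added, 30 min. Hydroperoxide was read by Fe-XO absorbance ratio 573/405 nm.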
HT1080-NT tox: kills 2HG-producing HT-1080-NT fibrosarcoma cells | HT-1080-NT fibrosarcoma viability, CellTiter-Glo ATP luminescence, 48 h | Potency, µM (doses to about 46.1 µM), for the others: at the highest dose activity, negative = less viability, hits mostly cytotoxic | 1.6% of 360,000 active;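 also: NT is the 2HG producing partner of a matched IDH1 knockdown line; potency is read from the fitted curve at half-maximal effect; 0% = DMSO-treated cells and -100% = media-only wells without cells; nearly all actives have a fitted effect of over 55% in size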
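Luminescent CellTiter-Glo readout after 48 hours of compound exposure at 37 degrees C defined viability of HT-1080-NT cells. Activity was normalized to DMSO wells and cell-free media wells; concentration-response curves were fitted and assigned curve classes.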
* marks the source's active call; other numbers are inactive results; ? = inconclusive; · = not tested or not shown; [ ] = remark or other dose. The entries come from a sample that favours hits as a whole. Unless noted, calls follow the shape of the dose curve; as a rule, active = well fitted curve in the direction sought with a large enough effect; inconclusive = small, poorly fitted or top-dose-only effect, or another doubt; inactive = no such curve, though single readings can be large; an effect the other way counts as inactive or inconclusive. Unless noted, % is scaled to controls: 0 for no effect and ±100 for the full control effect.

SMILES	DT40 TDP1 no CPT	IL1B secr inh	HT1080 IDH1KD tx	DT40 TDP1 CPT	12-LOX inh	HT1080-NT tox
CC(=O)Nc1ccc(S(=O)(=O)NCCSCc2ccc(Cl)cc2Cl)cc1	18.4µM*	-56.5*	?	?	0.0%	-26.3%
CC(C)(C)NC(=O)CSc1nc2ccc(Nc3nc(N4CCOCC4)nc(N4CCOCC4)n3)cc2s1	6.51µM*	-8.3	?	13µM*	1.7%	?
CCOC(=O)c1ccc(NC(=O)c2nc3ccccc3nc2N2CCCC2)cc1	·	·	·	·	8.3%	·
N#Cc1c(-c2ccccc2)cc(-c2cccs2)nc1S(=O)Cc1ccc(Cl)cc1 (configuration not stated)	·	·	·	·	-21.5%	·
N#Cc1ccc(Oc2ccc(C#N)cc2)cc1	·	·	·	·	27.4%	·
COc1ccc(CN2C[C@@]3(O)CC[C@@H](O)[C@@H](OC)[C@@H]3[C@@]2(C)[C@H](O)CC=C(C)C)cc1	·	·	·	·	-4.0%	·
CCc1ccc(C2Sc3ccccc3NC3=C2C(=O)c2ccccc23)cc1 (configuration not stated)	?	·	·	16.4µM*	?	·
COc1ccc(-c2noc(CN(Cc3nccn3C)C(C)C)n2)cc1	?	5.4	8.3%	-17.8%	3.5%	-2.1%
CCCCOC(=O)Cn1c(=O)n(CC(=O)OCCCC)c2ccccc21	-20.4%	12.1	0.8%[9.24 µM]	-11.6%	0.0%	3.3%
COc1ccc(CCNC(=O)C(C(=O)c2ccc(F)cc2)n2ccccc2=O)cc1OC (configuration not stated)	6.51µM*	11.4	3.3%	?	-1.3%	3.6%
CN(C)CCCNc1nc2cc(-c3cccc(C(F)(F)F)c3)sc2c(=O)n1C	?	-65.8*	?	18.4µM*	-16.3%	?
COc1ccc(S(=O)(=O)N2CCOCC2)cc1NC(=O)c1ccc(S(=O)(=O)N2CCCCC2)cc1	?	-15.5	2.6%	11.6µM*	22.4%	1.5%
O=C(c1ccc2c(c1)OCO2)C1CCCN(Cc2ccc3cccc(F)c3n2)C1 (configuration not stated)	20.6µM*	-27.7	1.1%	?	0.1%	1.5%
COc1ccc2oc(C(=O)OCC(=O)N3CC(C)CC(C)C3)c(C)c2c1 (configuration not stated)	?	-27.0	-3.8%	?	-0.6%	5.7%
O=C(c1ccc(S(=O)(=O)c2ccc(F)cc2)c([N+](=O)[O-])c1)N1CCCCCC1	2.31µM*	-103.0*	?	3.26µM*	-7.6%	-21.1%
Cc1ccc(NCc2cccn2-c2nnc(N3CCC(C(=O)NCCC(C)C)CC3)s2)cc1	20.6µM*	·	·	?	-19.2%	·
CC(=O)N1CCN(c2ccc(NC(=O)c3ccc([N+](=O)[O-])o3)cc2Cl)CC1	0.92µM*	-101.9*	6.51µM*	0.411µM*	?	3.26µM*
O=S(=O)(Nc1ccc(-c2ccc(N3CCCC3)nn2)cc1)c1ccc(OC(F)(F)F)cc1	?	·	·	14.6µM*	-27.2%	·
O=C(CCc1ccsc1)NC1CCN(Cc2cccc(C(F)(F)F)c2)CC1	·	·	·	·	-18.7%	·
CCCOC(=O)c1[nH]c2c(c1C)C(=O)CC(c1ccc(OC)c(OC)c1)C2 (configuration not stated)	-20.3%	15.8	-1.1%	?	0.6%	-4.7%
O=C(CNC(=O)NCc1ccccc1)NCc1cccc(C(F)(F)F)c1	·	·	·	·	6.4%	·
CC(=O)c1ccc(NC(=O)CCCSc2nc(-c3ccco3)cc(C(F)(F)F)n2)cc1	16.4µM*	·	·	23.1µM*	-21.1%	·
Fc1ccccc1Cn1c2[n+](c3ccc(C(F)(F)F)cc31)CCCCC2	?	-6.6	-0.6%	?	?	15.0%
CN(C)CCCNC(=O)Cn1c(-c2ccccc2)cc2ccccc21	·	·	·	·	-5.2%	·
CC(C)CC(=O)N=Nc1c(O)[nH]c2ccccc12	-6.5%	-25.7	17.0%	0.1%	-13.5%	27.9%
COCc1c(C(=O)N2CCN(CCOc3ccccc3)CC2)oc2ccccc12	?	-5.4	8.5%	?	25.3%	-1.4%[9.24 µM]
Cc1ccc(C(C(=O)NCc2c(C)n[nH]c2C)N(C)C)cc1 (configuration not stated)	·	·	·	·	23.8%	·
